This note sets out measurements from PubChem BioAssay AID1047 (SRMLSC, 2008).

Molecules are shown by their SMILES. Screen size: about 1,500 compounds; about 1,400 (93%) were called active. So high a share suggests a set chosen from earlier hits. Only a sample is shown. Potency and affinity values are given separately. Unmarked numbers belong to inactive results. The rule behind the calls is not given here.

A short description of the assay: viability of PTEN-deleted HCT116 cells – cell-based, HCT116 PTEN knockout, dose response (AID 1047). To be noted: CellTiter-Glo, 60 h; series mostly up to 30 µM; viability: at the top concentration. For orientation: ATP-based viability assays read luminescence as a measure of living cells.
For orientation: viability means a read-out of living cells in per cent, often relative to untreated cells. As to `CCCNC(=O)OC[C@H]1O[C@H](CCO/N=C/[C@@H](NS(=O)(=O)c2ccc(C)cc2)[C@H](C)/C=C/CC(=O)OC)C=C[C@@H]1Oc1ccc(OC)cc1`, the “viability” value is 80.8%. Turning to `Cc1nn(C(=O)N2CCOCC2)c(C)c1C`, the “viability” value is 102%. `CCN1CCN(Cc2ccc(OCc3ccccc3)cc2)CC1`: the “viability” value was 96.5%. For `O=C(Nc1cccc(C(F)(F)F)c1)/C(=C\c1ccco1)NC(=O)c1cccs1` the value was 84.9%; for `CSc1n[nH]c(NCc2cccs2)n1`, 97.2%. For `Nc1nnc(SCc2ccc(Cl)cc2)s1`, the “viability” value was 89.9%. With `COC(=O)c1cc(OC)c(OC)cc1NC(=O)c1ccccc1`, the “viability” value is 96.4%. For `C=CCNC(=O)c1ccccc1NC(=O)c1ccccc1C` the value was 92.4%; for `CN1CCN(c2nc(N3CCN(c4ccccc4)CC3)ncc2F)CC1`, 81.6%; for `O=C(c1ccc2c(=O)n(CC3CCCO3)c(=S)[nH]c2c1)N1CCN(c2ccccc2)CC1` (stereo not given), 94%. Take `Cc1ccc(CNc2ccc(O)cc2)cc1`: the “viability” value is 98.5%. With `OC1(c2cccc(C(F)(F)F)c2)CCN(c2ccc(-c3ccccc3)nn2)CC1`, the “viability” value is 92.9%.

For `COc1cc2c(cc1OC)C1(Nc3c-2c(C)nn3-c2ccccc2)C(=O)Nc2ccccc21` (stereo not given), the “viability” value was 91.2%. Regarding `CCOc1ccccc1NC(=O)Cn1cnc2c(nnn2-c2cccc(OC)c2)c1=O`, the “viability” value is 96.3%. For `O=C(COc1ccc(/C=N/NC(=O)c2cc3ccccc3o2)cc1Cl)Nc1ccccc1`, the “viability” value is 87.9%. For `O=C(NCc1ccc2c(c1)OCO2)c1ccc2c(c1)C(=O)N(CC1CCCO1)C2=O` (stereo not given), the “viability” value is 98.1%. On to `CCOC(=O)C1=C(C)NC(=S)N(C(C)=O)C1c1ccc(Cl)cc1` (stereo not given), for which the “viability” value was 82.1%. For `CCC(Sc1nc2sc(C(=O)OC)c(C)c2c(=O)n1N)C(=O)N(CC)CC` (stereo not given), the “viability” value was 89.6%. On to `N#CC(c1ccc(Cl)nn1)c1ccc(Cl)cc1Cl` (stereo not given), for which the “viability” value is 90.3%. Consider `COc1ccc(CCN2C(=O)CN(Cc3ccccc3)CC2=O)cc1OC`, for which the “viability” value was 89.9%. For `CC(=O)c1c(C)nc(-c2ccc(Cl)cc2Cl)n1O` the value was 103%; for `CCOC(=O)Nc1ccc(C)cc1Br`, 100%; for `Cc1cc2ncn(C(=O)N3CCC(C)CC3)c2cc1C`, 104%.

As for `Cc1cc(NC(=O)CSc2nc(-c3cccnc3)ccc2C#N)no1`, the “viability” value was 106%. The figure for `O=C(CSc1nnc(-c2ccccc2Cl)o1)Oc1ccc(Br)cc1` is 98.8%. `Cc1cccc(CS(=O)(=O)c2nnc([C@H](Cc3ccccc3)NC(=O)OC(C)(C)C)o2)c1`: the “viability” value is 93.7%.

For `O=C(Nc1cccc(C(F)(F)F)c1)C12CC3CC(CC(C3)C1)C2`, the “viability” value was 89.8%. As for `Cc1cc(NC(=O)CN2CCN(c3ccc(O)cc3)CC2)no1`, the “viability” value was 86.1%. `Cc1ccc(C(=O)c2coc3c2C(=O)C(=O)c2ccccc2-3)cc1`: the “viability” value was 96.7%. For the compound `COCCN1C(=O)c2oc3ccccc3c(=O)c2C1c1ccc(OC)c(OC)c1` (stereo not given), the “viability” value was 84.9%. For the compound `O=C(NC(=S)Nc1ccc2c(c1)OCO2)c1ccc(Cl)cc1`, the “viability” value was 83.4%.

For the compound `CCN(CC)c1ccc(N=Cc2ccc(N(CC)CC)cc2O)cc1`, the “viability” value was 95.8%.

In the case of `Cc1ccc(C(=O)Nc2ccccc2C(=O)NC(C(=O)O)C(C)C)cc1` (stereo not given), the “viability” value is 95.5%. For `Cc1cc(NS(=O)(=O)c2ccccc2)cc(Cl)c1O`, the “viability” value is 93.7%.

On to `O=C(Nc1cccc2ccccc12)N1CCN(Cc2ccc3c(c2)OCO3)CC1`, for which the “viability” value is 97.6%. In the case of `CCCCn1c(=NC(=O)c2ccco2)c(C(=O)OCC)cc2c(=O)n3ccccc3nc21`, the “viability” value was 72.2%. The figure for `CS(=O)(=O)c1nc(-c2cccs2)cc(C(F)(F)F)n1` is 97.9%; for `COCCNC(=O)NC1(C(F)(F)F)Oc2ccc(Cl)cc2O1` (stereo not given) it is 87.3%; for `O=C(NCc1ccc(F)cc1)C1C2C=CC3(CN(Cc4cccnc4)C(=O)C13)O2` (stereo not given) it is 102%.

With `Cc1c(Cl)ccc2sc(NC(=O)CN3C(=O)c4ccccc4C3=O)nc12`, the “viability” value is 103%. Take `COc1ccc(S(=O)(=O)CCC(=O)N(C)c2ccc(OC)cc2OC)cc1`: the “viability” value was 81.1%. In the case of `CCCCN(C)C(=O)C1CCC(=O)N(c2cc(OC)c(OC)c(OC)c2)C1c1ccc(OC)cc1` (stereo not given), the “viability” value was 94.9%.

As for `CCCCS/C(N)=N/N=C/c1ccccc1O`, the “viability” value is 90.8%. With `N/C(=N\c1nc(C(F)(F)F)cc(=O)[nH]1)Nc1ccc(Cl)cc1`, the “viability” value was 91.2%.

As for `COc1ccc(N2CCN(C(c3cc(OC)ccc3OC)c3nnnn3CC3CCCO3)CC2)cc1` (stereo not given), the “viability” value is 86.8%. On to `N/C(=N\OC(=O)C12CC3CC(CC(C3)C1)C2)c1ccccc1`, for which the “viability” value was 86.5%. The figure for `Cc1cc(C)c2c(=O)n(CC(=O)N3CCC(Cc4ccccc4)CC3)sc2n1` is 95.1%; for `COC(=O)CN1C(C)=Nc2ccc(Br)cc2C1c1ccccc1` (stereo not given) it is 89.8%; for `CCCC/C(C)=N\NC(=O)CNS(=O)(=O)c1ccc([N+](=O)[O-])cc1` it is 111%.

For the compound `CCCC(=O)Nc1sc2c(c1C#N)CCCCC2`, the “viability” value is 93.2%. Regarding `Oc1ccc(C=Nc2ccc3ncccc3c2)c(O)c1`, the “viability” value is 86.3%. For the compound `CCCCN1C[C@H](O)[C@@H](O)[C@H](O)[C@H]1CO`, the “viability” value was 92%. In the case of `COc1cccc2cc(C(=O)N(C)C)c(=O)oc12`, the “viability” value was 89.8%.

For the compound `CC1CCN(CC(=O)N2c3ccccc3CCc3ccccc32)CC1`, the “viability” value was 94.3%.

With `CCOc1ccc(C2/C(=C(\O)c3c(C)[nH]c(C(=O)OC)c3C)C(=O)C(=O)N2CCN(C)C)cc1` (stereo not given), the “viability” value is 105%. As for `O=C(NCc1ccccn1)c1c(O)c2cccc3c2n(c1=O)CC3`, the “viability” value is 88%. On to `COC(C)(C)[C@H](O)COc1c2ccoc2cc2oc(=O)ccc12`, for which the “viability” value is 97.6%. The figure for `Nc1c(NCCN2CCOCC2)c2ccccc2oc1=O` is 88.3%. For `O=C(Nc1cccc(-c2nnc(-c3ccccc3)o2)c1)C1CCCCC1`, the “viability” value is 94%.

On to `COc1ccc(C(C)=O)cc1CSc1nc2ccccc2o1`, for which the “viability” value was 94%. Take `O=C(Nc1cccc2ccccc12)c1onc2c1CCCC2`: the “viability” value was 94.1%. As to `CNC(=O)C1C(=S)NC(N)=C(C#N)C1c1ccccc1` (stereo not given), the “viability” value is 90.6%.

As for `CC(C(=O)NC(=O)NCc1ccccc1)N1C(=O)c2ccccc2C1=O` (stereo not given), the “viability” value is 98.9%. With `CCOC(=O)c1c(-c2ccc(C)cc2)csc1NC(=O)/C(C#N)=C/c1ccc(O)c(OC)c1`, the “viability” value is 93.9%. As to `CCN(CC)S(=O)(=O)c1ccc(NC2CCCc3ccccc32)nc1` (stereo not given), the “viability” value was 93.2%. As for `CCn1c(CNc2ccc(OC)cc2)nnc1SCC(=O)c1ccc(OC)cc1`, the “viability” value was 86.7%. In the case of `Cc1ccc(C(=O)NCCc2nnc(SCC(=O)Nc3nc(-c4ccccc4)cs3)n2C)cc1`, the “viability” value was 87.6%. For `CCN(CC)c1ccc(NC2=C(Cl)C(=O)c3ccccc3C2=O)cc1` the value was 89.3%.

Take `CCCC(=O)Nc1ccc(C)c(O)c1`: the “viability” value is 87.6%. `CCn1c(Cc2ccc(OC)cc2)nnc1SCC(=O)Nc1cccc(C(=O)OC)c1`: the “viability” value is 95.5%.
